Rows were chosen to be rich in hits. Some 12% of all compounds tested hit in one or more screens of this group.
ALDH1A1 inh: ALDH1A1 (human) enzyme inhibition; 220,000 compounds, 7.3% hits; P00352; Potency, µM (highest dose often 75.3 µM), most hits filed as inhibitors; Purified ALDH1A1, NADH fluorescence, propionaldehyde substrate; active = well fitted inhibition curve with a large enough effect, not every such curve was filed as active; inconclusive = small, poorly fitted or top-dose-only effect, or another doubt; inactive = no such curve, though single readings can be large or run the other way
RORgamma inh: ROR gamma (mouse) transcription inhibition; Potency, µM (highest dose often 53.6 µM), usual class: inhibitors; AID 2551; Drosophila S2 Gal4-RORgamma UAS-luciferase reporter, 20 h; 310,000 compounds, 5.4% hits; also: nearly all actives have a fitted effect of over 60% in size
Target sequence (P51450 whole entry, looked up, the tested form may be a part): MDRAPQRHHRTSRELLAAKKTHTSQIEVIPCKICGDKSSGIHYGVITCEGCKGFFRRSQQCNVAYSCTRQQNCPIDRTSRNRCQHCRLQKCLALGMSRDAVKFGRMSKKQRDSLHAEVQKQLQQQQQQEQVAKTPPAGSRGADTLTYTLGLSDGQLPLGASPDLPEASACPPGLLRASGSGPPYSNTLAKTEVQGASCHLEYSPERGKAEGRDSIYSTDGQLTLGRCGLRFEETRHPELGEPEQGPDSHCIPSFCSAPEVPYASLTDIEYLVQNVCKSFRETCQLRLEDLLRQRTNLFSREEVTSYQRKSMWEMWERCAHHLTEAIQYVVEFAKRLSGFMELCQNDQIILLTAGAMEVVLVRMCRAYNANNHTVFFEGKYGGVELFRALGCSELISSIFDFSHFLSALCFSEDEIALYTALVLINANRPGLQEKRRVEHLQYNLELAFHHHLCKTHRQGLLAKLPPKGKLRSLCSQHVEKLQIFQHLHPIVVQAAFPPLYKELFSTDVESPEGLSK
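Luminescence from a UAS-regulated Photinus luciferase reporter in stably transfected Drosophila Schneider cells is measured; decreased signal marks ROR gamma inhibition. Fusion expression is induced by 700 uM copper sulfate for 20 hr.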
Sfp PPTase inh: Sfp phosphopantetheinyl transferase inhibition; Q9F4F7; AID 1490; Biochemical Sfp PPTase activity, qHTS; 310,000 compounds, 3.5% hits; Potency, µM, usual class: inhibitors;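 also: the enzyme is Sfp with the accession as filed and its product quenches rhodamine fluorescence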
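After 15 min at room temperature with compound, 15 nM Sfp received 5 uM rhodamine-CoA plus 12.5 uM BHQ-2-ybbR (50 mM Hepes pH 7.6, 10 mM MgCl2). Rate came from the fluorescence difference over 30 min, ex 525/em 598 nm.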
PLK1 PBD inh: PLK1 (human) polo-box domain binding inhibition. Plk1 PBD binding of FITC phosphopeptide, fluorescence polarization. 360,000 compounds, 2.8% hits. AID 720504. Potency, µM, most hits filed as inhibitors; also: series mostly up to about 57 µM; nearly all actives have a fitted effect of over 65% in size
Gal4-VP16 FLuc: counter-screen for ROR gamma inhibitors: Gal4-VP16 reporter; Drosophila S2 Gal4-VP16 UAS-luciferase, luminescence, 20 h; AID 2546; 310,000 compounds, 3.5% hits; Potency, µM (top dose mostly 53.6 µM), hits mostly inhibitors;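 also: Gal4-VP16 expression switched on by copper sulfate through the metallothionein promoter; nearly all actives have a fitted effect of over 50% in size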
A number is an active result; n = inactive; u = inconclusive; x = no result shown; [ ] = remark or other dose. Unless noted, calls follow the shape of the dose curve; as a rule, active = well fitted curve in the direction sought with a large enough effect; inconclusive = small, poorly fitted or top-dose-only effect, or another doubt; inactive = no such curve, though single readings can be large; an effect the other way counts as inactive or inconclusive.

SMILES	ALDH1A1 inh	RORgamma inh	Sfp PPTase inh	PLK1 PBD inh	Gal4-VP16 FLuc
N/C(=N/O)c1nc(N2CCCC2)nc(N(c2ccccc2)c2ccccc2)n1	n	8.91µM	n	n	n[0.365 µM]
CCC1S/C(=N/N=C/c2cccs2)NC1=O (stereo not given)	n	0.794µM	n	n	3.98µM
Cc1ccc2ccccc2c1[N+](=O)[O-]	n	n	x	x	n
Cc1[nH]n(-c2ccccc2)c(=O)c1N=Nc1ccc(C(N)=O)cc1	x	n	n	n	n
CC(C)NC(=O)N(C)C[C@H]1Oc2cc(C#Cc3ccc(F)cc3)ccc2S(=O)(=O)N([C@H](C)CO)C[C@H]1C	x	x	x	n	x
O=c1[nH]cnc2c1ncn2C1OC(CO)CC1F (stereo not given)	x	x	x	n	x
Cc1cc(C(=O)N/N=C/c2ccc(N(C)C)o2)cs1	x	13µM	13µM	n	6.3µM
CN1/C(=C\C=O)C(C)(C)c2ccccc21	n	u	n	n	n
O=C(NCC1CCCO1)C(c1ccncc1)N(Cc1ccc(F)cc1)C(=O)CN1C(=O)c2ccccc2S1(=O)=O (stereo not given)	13µM	n	n	n	n
COc1ccccc1NC(=O)C1=C(C)Nc2nnnn2C1c1ccccc1OC (stereo not given)	n	n	n	n	n
CCC(=O)Nc1nc(C)c(-c2csc(Nc3ccc(C(=O)O)cc3)n2)s1	x	n	u	u	n
COc1ccc2c(c1)OC(C)(C)C(c1ccccc1)C2c1ccc(OCCN2CCCC2)cc1 (stereo not given)	x	n	50µM	x	n
CCOC(=O)C(=O)N(Nc1ccccc1C)c1ccccc1C	u	2.8µM	n	n	u
O=C(NCCc1cccs1)Nc1ccc2nc([C@@H]3O[C@H](CO)[C@@H](O)[C@H]3O)[nH]c2c1	x	x	x	n	x
O=C(Cc1ccccc1)Nc1ccc(S(=O)(=O)N2CCOCC2)cc1	x	n	n	n	n
Cc1cc(-c2ccccc2)nc(N(C)NC(=O)c2cccc(C(F)(F)F)c2)c1S(C)(=O)=O	n	n	n	30µM	n
CC(Sc1nnc(NCc2ccccc2)s1)C(=O)Nc1ccc2c(c1)C(=O)c1ccccc1C2=O (stereo not given)	2.82µM	n	n	u	n
CC(C)(C)c1ccc(C(=O)N2CCC2(C)C(=O)NS(=O)(=O)c2ccccc2Cl)cc1 (stereo not given)	x	x	x	n	x
CCNC(=O)C1CCCN(C(=O)c2ccc(OC)c(OC)c2)CC1 (stereo not given)	x	x	x	n	x
CC1(C)Cc2c(sc3nc(-c4cccs4)n(N)c(=O)c23)CO1	n	u	n	n	16µM
CCOC(=O)C1=CC[C@@H](c2ccccc2)N(S(=O)(=O)c2ccc(C)cc2)[C@H]1C#N	x	x	x	6.7µM	x
Cc1cccnc1C(NC(=O)C1CCN(Cc2ccc3ccccc3n2)CC1)c1ccc(Cl)cc1 (stereo not given)	x	x	x	n	x
O=C(N/N=C/c1ccc[nH]1)c1cccc(Br)c1	n	2.82µM	n	n	5.62µM
COC(=O)c1ccc(N2C(=O)CC(N3CCN(c4ccccc4)CC3)C2=O)cc1 (stereo not given)	x	x	x	n	x
Cc1ccsc1C(=O)N1CCC1(C)C(=O)NS(=O)(=O)c1ccccc1C(F)(F)F (stereo not given)	x	x	x	n	x
SMILES	ALDH1A1 inh	RORgamma inh	Sfp PPTase inh	PLK1 PBD inh	Gal4-VP16 FLuc
Cc1ccc(CNC(=O)CNC(=O)c2ccc(C(C)(C)C)cc2)n1C	x	x	x	n	x
Cc1[nH]n(C(N)=S)c(=O)c1N=Nc1ccc(Br)cc1	x	0.35µM	n	u	2µM
COc1ccc(CCN2C(=O)C3C4C=CC(C3C2=O)C2C(=O)N(CCc3ccc(OC)c(OC)c3)C(=O)C42)cc1OC (stereo not given)	n	n	n	n	8.9µM
O=c1cc(-c2ccccc2)oc2ccc(Cl)cc12	x	x	x	n	x
Cc1cc(C(=O)NN)c(C)o1	n	n	n	n	n
CCOC(=O)C(CC)Sc1nc2c(c(=O)[nH]c(=O)n2C)n1CCc1ccccc1 (stereo not given)	11µM	n	u	24µM	n
COCC(=O)Nc1c(I)c(C(=O)NC[C@@H](O)CO)c(I)c(C(=O)N(C)C[C@@H](O)CO)c1I	n	n[2.98 µM]	n	x	n
Fc1cc2nccnc2cc1N1CCSCC1	n	n	n	n	n
O=Cc1cn(-c2ccccc2)nc1-c1ccncc1	2.51µM	n	n	n	n
